Records with an inconclusive call do not appear. Calls of active or inactive are those of the source. The calls were made as follows: active = hit-call score of the fitted dose curve at least 0.9, where 1 is the maximum; inconclusive = response in the unintended direction; inactive = score below 0.9.
Legend:
[1] = TOX21_p53_BLA_p2_viability: Viability Assessment in the Tox21 HCT-116 p53 Agonism Beta-lactamase Assay, Phase 2 (AID 2283591);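 also: compound exposure lasted 16 h at 37 °C; actives lower the ATP signal meaning cytotoxicity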
Outline: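 Cytotoxicity readout: CellTiter-Glo ATP luminescence, 30 min at room temperature, after the beta-lactamase read. Cells were HCT116 exposed 16 h at 37C to compounds pin-transferred at 217-fold dilution from DMSO stocks.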

[2] = biological target: Cellular tumor antigen p53 (Homo sapiens) (UniProt P04637); experiment: TOX21_p53_BLA_p2_ratio: Tox21 HCT-116 p53 Agonism Beta-lactamase Assay, Ratio, Phase 2 (AID 2283592)
Outline: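 DMSO-normalized, positive-direction endpoint derived from the 460 nm/530 nm FRET ratio in HCT116 p53 beta-lactamase reporter cells exposed 16 h at 37C and loaded with CCF4-AM for 2 h.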

[3] = TOX21_p53_BLA_p3_viability: Viability Assessment in the Tox21 HCT-116 p53 Agonism Beta-lactamase Assay, Phase 3 (AID 2283593);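 also: cells exposed to compound for 16 h before reading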
Outline: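 Cellular ATP was quantified by CellTiter-Glo luminescence, read after 30 min at room temperature. Beforehand, HCT116 cells (4000/well) received compound 5 h post-seeding, 217-fold diluted from DMSO, then incubated 16 h at 37C.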

[4] = biological target: Cellular tumor antigen p53 (Homo sapiens) (UniProt P04637); experiment: TOX21_p53_BLA_p3_ratio: Tox21 HCT-116 p53 Agonism Beta-lactamase Assay, Ratio, Phase 3 (AID 2283596)
Outline: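 Cells were seeded at 4000/well, rested 5 h at 37C, then dosed with DMSO compound solutions (217-fold dilution) for 16 h. CCF4-AM substrate was loaded for 2 h at room temperature, and the 460/530 nm emission ratio was fitted for gain of signal versus DMSO.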

[5] = biological target: Cellular tumor antigen p53 (Homo sapiens) (UniProt P04637); experiment: TOX21_p53_BLA_p5_ratio: Tox21 HCT-116 p53 Agonism Beta-lactamase Assay, Ratio, Phase 5 (AID 2283599)
Outline: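 Beta-lactamase reporter ratio (blue 460 nm over green 530 nm, 405 nm excitation) after 2 h CCF4-AM loading, in HCT-116 cells exposed 16 h at 37 C to compounds pinned at 217-fold dilution. Increases relative to DMSO baseline scored.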

[6] = TOX21_p53_BLA_p5_viability: Viability Assessment in the Tox21 HCT-116 p53 Agonism Beta-lactamase Assay, Phase 5 (AID 2283600)
Outline: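 Here cell health was gauged by ATP levels in wells holding 4000 cells, each treated 16 h with DMSO-delivered compounds at 217-fold dilution; reduced luminescence marked toxicity.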

[7] = TOX21_p53_BLA_p4_viability: Viability Assessment in the Tox21 HCT-116 p53 Agonism Beta-lactamase Assay, Phase 4 (AID 2283597);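 also: hits lower the luminescence signal meaning cytotoxicity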
Outline: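 In this multiplexed secondary endpoint, HCT116 cells (4000 per well, compound at 5 h, 16 h treatment) received CellTiter-Glo after the beta-lactamase read. Luminescence after 30 min RT reflects ATP, and falling signal marks cytotoxicity.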

[8] = biological target: Cellular tumor antigen p53 (Homo sapiens) (UniProt P04637); experiment: TOX21_p53_BLA_p4_ratio: Tox21 HCT-116 p53 Agonism Beta-lactamase Assay, Ratio, Phase 4 (AID 2283601)
Outline: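 Signal is the blue/green (460nm/530nm) ratio of cleaved versus uncleaved CCF4-AM substrate, read after 2 h substrate loading. Cells were HCT116 carrying the p53-responsive beta-lactamase reporter, dosed 16 h at 37C, 5% CO2; CellTiter-Glo measured in parallel.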

Measured: outcome

Sequence of Cellular tumor antigen p53 (Homo sapiens) (P04637 whole entry, looked up): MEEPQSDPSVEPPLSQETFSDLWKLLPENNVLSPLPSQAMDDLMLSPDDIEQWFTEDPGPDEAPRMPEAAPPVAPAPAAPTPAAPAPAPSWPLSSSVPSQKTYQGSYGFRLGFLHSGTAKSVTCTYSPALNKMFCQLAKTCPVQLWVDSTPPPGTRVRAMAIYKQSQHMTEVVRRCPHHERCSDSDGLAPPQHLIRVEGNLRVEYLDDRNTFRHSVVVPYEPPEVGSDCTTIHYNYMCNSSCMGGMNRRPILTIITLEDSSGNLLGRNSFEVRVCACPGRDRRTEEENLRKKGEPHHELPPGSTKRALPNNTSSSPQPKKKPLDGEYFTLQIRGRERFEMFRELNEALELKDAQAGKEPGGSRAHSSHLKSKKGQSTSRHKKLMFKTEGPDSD

O=C1Nc2ccccc2C1=O
not listed: [7] | [8]
inactive: all other assays above

CN(C)CCOCCN(C)CCO
inactive: [1] | [2] | [3] | [4] | [5]

COC(=O)c1ccccc1Cl
inactive: [1] | [2] | [3] | [4] | [5]

CN(C)CCc1c[nH]c2ccc(CS(=O)(=O)N3CCCC3)cc12
not listed: [5] | [6]
inactive: all other assays above

CN1CC(O)c2cc(N=NC(N)=O)c(O)cc21 (centres undefined)
not listed: [7] | [8]
inactive: all other assays above

CC(C)C[C@@H](NC(=O)[C@@H](O)[C@H](N)Cc1ccccc1)C(=O)O
not listed: [7]
inactive: all other assays above

CC(C)(C)CC(=O)OCC(=O)[C@@]12OC(C)(C)O[C@@H]1C[C@H]1[C@@H]3CCC4=CC(=O)C=C[C@]4(C)[C@@]3(F)[C@@H](O)C[C@@]12C
not listed: [7]
inactive: all other assays above

COc1ccc(C(=O)Nc2ccccc2)cc1[N+](=O)[O-]
not listed: [7]
inactive: all other assays above

Reference: PubChem BioAssay (EPA / NIEHS)
